Test systems include EKVX NSCLC; SN12C renal; UO-31 renal; TK-10 renal; ACHN renal; CAKI-1 renal; A498 renal; MOLT-4 leukemia; SR leukemia; RPMI-8226 leukemia; OVCAR-8 ovarian; OVCAR-5 ovarian; OVCAR-4 ovarian; SK-OV-3 ovarian; IGROV1 ovarian; OVCAR-3 ovarian; HS 578T breast; NCI/ADR-RES ovarian; T-47D breast; CCRF-CEM leukemia.
Assay in all cases: NCI-60 one-dose screen, 48 h (100 = growth as untreated, 0 = no growth, -100 = all killed)
Settings in all cases: 10 µM unless noted

The panel holds about 83,000 compounds, 20% with a hit somewhere; the sample as a whole holds those more often.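 Treatment: one concentration, 48 hours, 96-well format. Scoring: percent growth, with anything below 10 considered active.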 A number with no mark means an inactive call. The source made the active and inactive calls.

As for `Fc1ccc(-c2cc3nc(C(Cl)Cl)nc(-c4ccc(Cl)cc4)n3n2)cc1`, the growth in the test on EKVX NSCLC is 5.99% (active); in the test with SN12C renal, 53.3%; in the test with UO-31 renal, 27.4%; in the test on TK-10 renal, 17.3%; in the test with ACHN renal it was -63.6% (active); in the test with CAKI-1 renal, -23.3% (active). For the same compound, the growth with A498 renal is -38.8% (active); with MOLT-4 leukemia, 19.3%; with SR leukemia, 3.51% (active); with RPMI-8226 leukemia, 10.9%; in the test on OVCAR-8 ovarian, 19%; with OVCAR-5 ovarian it was -4.91% (active). Besides, the growth was -9.93% (active) with OVCAR-4 ovarian; -16.6% (active) in the test with SK-OV-3 ovarian; 44.5% with IGROV1 ovarian; -31.9% (active) in the test on OVCAR-3 ovarian; 8.56% (active) in the test on HS 578T breast; 20.3% in the test on NCI/ADR-RES ovarian. In the test with T-47D breast, the growth was 37.4%.
Regarding `O=C(N/N=C/c1ccc[nH]1)c1[nH]c2ccc(Br)cc2c1-c1ccccc1`, the growth with EKVX NSCLC is 24.4%; in the test with SN12C renal it was 28.7%; with UO-31 renal it was 12.3%; in the test with TK-10 renal it was 44.5%; in the test on ACHN renal it was 12.2%; in the test with CAKI-1 renal, 21.2%. Further, the growth in the test on CCRF-CEM leukemia is 5.27% (active); in the test with MOLT-4 leukemia, 5.94% (active); with SR leukemia, 1.89% (active); with RPMI-8226 leukemia, -1.05% (active); in the test with OVCAR-8 ovarian, 13%; in the test with OVCAR-5 ovarian it was 43.7%. Further, the growth in the test with OVCAR-4 ovarian was 33.2%; in the test with SK-OV-3 ovarian, 36.7%; with IGROV1 ovarian, 8.52% (active); in the test on OVCAR-3 ovarian it was 22.2%; in the test with HS 578T breast it was 29.5%; in the test on NCI/ADR-RES ovarian, 14.8%. Further, the growth in the test on T-47D breast was 14.1%.
In the case of `C#Cc1nc(C2=C(C)C(=O)/C(=N/OC(C)=O)C2)cs1`, the growth in the test on EKVX NSCLC is 97.5%; in the test on SN12C renal, 99%; in the test on UO-31 renal it was -92.1% (active); with TK-10 renal, 151%; with ACHN renal it was 26.3%; in the test with CAKI-1 renal, 58.5%. In addition, the growth was 80.8% with CCRF-CEM leukemia; 87.7% with MOLT-4 leukemia; 13.4% in the test with SR leukemia; 32.3% with RPMI-8226 leukemia; 78.3% with OVCAR-8 ovarian; 99.4% in the test on OVCAR-5 ovarian. The growth in the test on OVCAR-4 ovarian is 89.9%; in the test on SK-OV-3 ovarian, 104%; in the test on IGROV1 ovarian, -37.2% (active); with OVCAR-3 ovarian, 111%; in the test with HS 578T breast, 90.7%; in the test on NCI/ADR-RES ovarian, 1.61% (active). For the same compound, the growth in the test on T-47D breast is 79.9%.
Regarding `Nc1c(C(=O)c2ccc(Br)cc2)oc2nc(-c3cnccn3)cc(-c3cccs3)c12`, the growth was 102% in the test on EKVX NSCLC; 97.9% with SN12C renal; 87.1% with UO-31 renal; 172% with TK-10 renal; 103% in the test on ACHN renal; 95.2% in the test on CAKI-1 renal. The growth is 100% in the test on CCRF-CEM leukemia; 95% with MOLT-4 leukemia; 91.7% with SR leukemia; 99.8% with RPMI-8226 leukemia; 103% with OVCAR-8 ovarian; 112% with OVCAR-5 ovarian. The growth in the test on OVCAR-4 ovarian was 96.3%; in the test on SK-OV-3 ovarian, 98.6%; with IGROV1 ovarian, 97.4%; with OVCAR-3 ovarian it was 108%; with HS 578T breast, 101%; with NCI/ADR-RES ovarian, 102%. The growth with T-47D breast was 91.4%.
Take `O=C(Oc1ccc2ccc(=O)oc2c1)c1ccc(Cl)cc1`: the growth in the test with EKVX NSCLC was 99.2%; in the test on SN12C renal, 98.7%; in the test with UO-31 renal, 86.7%; with TK-10 renal, 125%; with ACHN renal, 106%; in the test with CAKI-1 renal, 98.5%. The growth in the test with CCRF-CEM leukemia is 103%; in the test on MOLT-4 leukemia, 106%; in the test with SR leukemia it was 96.6%; with RPMI-8226 leukemia, 109%; in the test on OVCAR-8 ovarian, 105%; with OVCAR-5 ovarian, 110%. The growth in the test with OVCAR-4 ovarian was 119%; in the test with SK-OV-3 ovarian it was 109%; with IGROV1 ovarian it was 104%; in the test on OVCAR-3 ovarian, 118%; in the test with HS 578T breast, 103%; in the test with NCI/ADR-RES ovarian, 101%. In the test on T-47D breast, the growth was 105%.
Consider `O=C1c2c(c3c4cc(Br)ccc4[nH]c3c3ccc4ccccc4c23)C(=O)N1CCO`, for which the growth in the test with EKVX NSCLC is 100%; in the test on SN12C renal, 89.5%; in the test on UO-31 renal, 78%; with TK-10 renal, 160%; with ACHN renal, 73.7%; with CAKI-1 renal, 69.6%. Moreover, the growth with A498 renal is 90.6%; in the test on CCRF-CEM leukemia it was 64.6%; with MOLT-4 leukemia it was 70.5%; in the test on RPMI-8226 leukemia, 80.3%; with OVCAR-8 ovarian, 85.2%; with OVCAR-5 ovarian it was 108%. Also, the growth in the test on OVCAR-4 ovarian was 104%; in the test on SK-OV-3 ovarian, 89.3%; in the test with IGROV1 ovarian it was 73.9%; in the test with HS 578T breast it was 103%; in the test on NCI/ADR-RES ovarian, 90.5%; in the test on T-47D breast it was 51.5%.
As to `C#Cc1nc(C2=C(C)C(O)CC2)cs1` (stereo not given), the growth is 113% in the test with EKVX NSCLC; 101% with SN12C renal; -66.1% (active) with UO-31 renal; 151% in the test with TK-10 renal; 94.7% with ACHN renal; 110% in the test with CAKI-1 renal. Also, the growth was 78.7% in the test on SR leukemia; 97.4% in the test on RPMI-8226 leukemia; 107% in the test on OVCAR-8 ovarian; 120% in the test with OVCAR-5 ovarian; 115% in the test on OVCAR-4 ovarian; 89% with SK-OV-3 ovarian. For the same compound, the growth with IGROV1 ovarian is 5.36% (active); with OVCAR-3 ovarian, 120%; in the test on HS 578T breast, 104%; in the test with NCI/ADR-RES ovarian, 35.9%; in the test on T-47D breast it was 92%.
As to `NS(=O)(=O)c1cccc(Nc2nc(SCC(=O)c3ccc([N+](=O)[O-])cc3)nc3ccccc23)c1`, the growth was 70.9% in the test with EKVX NSCLC; 56.9% in the test with SN12C renal; 40.5% in the test with UO-31 renal; 95.6% with TK-10 renal; 45.8% with ACHN renal; 27.6% in the test with CAKI-1 renal. For the same compound, the growth in the test on CCRF-CEM leukemia is 12%; in the test on MOLT-4 leukemia, -6.08% (active); with RPMI-8226 leukemia, -9.57% (active); in the test with OVCAR-8 ovarian, 24.1%; with OVCAR-5 ovarian, 108%; in the test on OVCAR-4 ovarian, 43%. Further, the growth is 73.5% in the test on SK-OV-3 ovarian; 16.6% in the test with IGROV1 ovarian; 36.5% in the test with OVCAR-3 ovarian; 65.6% with HS 578T breast; 72.7% in the test on NCI/ADR-RES ovarian; 10.8% in the test on T-47D breast.
With `Nc1c(C(=O)Nc2ccc(C(F)(F)F)cc2)sc2nc(-c3cnccn3)cc(-c3cccs3)c12`, the growth in the test on EKVX NSCLC is 76.1%; in the test with SN12C renal it was 94.9%; with UO-31 renal, 59.5%; in the test on TK-10 renal, 174%; with ACHN renal, 43.3%; with CCRF-CEM leukemia, 84.7%. The growth in the test with SR leukemia was 66.3%; in the test on RPMI-8226 leukemia it was 72.2%; in the test with OVCAR-8 ovarian, 66.7%; with OVCAR-5 ovarian, 102%; in the test with OVCAR-4 ovarian, 63.5%; in the test with SK-OV-3 ovarian, 88.1%. The growth with IGROV1 ovarian was 83.9%; with OVCAR-3 ovarian, 96%; with HS 578T breast, 70.3%; in the test on NCI/ADR-RES ovarian, 78.2%; in the test with T-47D breast it was 90.3%.

These data come from PubChem BioAssay (NCI).
